Our source for the Potency and outcome values is PubChem BioAssay (Tox21).

A short description of experiment [1]: Nuclear factor erythroid 2-related factor 2/antioxidant responsive element (Nrf2/ARE) small molecule agonists: qHTS cell viability counter screen in human keratinocytes (AID 1919968; active = well fitted curve in the direction sought with a large enough effect in the repeat runs; an effect the other way counts as inactive or inconclusive; also: nearly all actives have a fitted effect of over 55% in size). The gist of the method:
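In human HaCaT keratinocytes stably expressing an ARE-driven luciferase, compound exposure lasted 23 h at 37 C under 5% CO2. Viable cells are quantified with a protease-based fluorogenic reagent (CellTiter-Fluor) read 1 h after addition.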
(In general: qHTS replaces the single test concentration by a dilution series.)

Experiment [2] can be described thus: Nuclear factor erythroid 2-related factor 2/antioxidant responsive element (Nrf2/ARE) small molecule agonists: luciferase reporter gene qHTS assay in human keratinocytes (AID 1919969). Also: nearly all actives have a fitted effect of over 35% in size. Also: potency is read from the fitted curve at half-maximal effect. For orientation: In a reporter assay the amount or activity of a reporter protein is the signal.
The target in experiment [3] is Gonadotropin-releasing hormone receptor (Homo sapiens) (UniProt P30968). Put plainly: Human gonadotropin-releasing hormone receptor (GnRHR) small molecule agonists, calcium flux assay in GnRHR-HEK293 cells (AID 1920063). Also: nearly all actives have a fitted effect of over 35% in size. The gist of the method: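 Intracellular calcium rise is the read-out: engineered human GnRHR HEK293 cells, dye-loaded, are exposed to DMSO-dissolved compounds and fluorescence at Ex/Em 480/540 is tracked for 3 min.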
Gonadotropin-releasing hormone receptor (Homo sapiens), sequence (P30968 whole entry, looked up): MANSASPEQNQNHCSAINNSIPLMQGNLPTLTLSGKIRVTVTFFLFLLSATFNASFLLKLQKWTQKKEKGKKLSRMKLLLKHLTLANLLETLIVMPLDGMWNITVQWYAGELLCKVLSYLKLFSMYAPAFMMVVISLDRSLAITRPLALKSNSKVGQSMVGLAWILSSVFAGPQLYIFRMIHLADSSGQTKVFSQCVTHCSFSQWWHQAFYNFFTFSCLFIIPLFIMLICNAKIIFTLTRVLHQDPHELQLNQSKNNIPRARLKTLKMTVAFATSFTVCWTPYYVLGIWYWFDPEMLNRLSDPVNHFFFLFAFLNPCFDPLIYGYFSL
Background: A change in cytosolic calcium serves as a functional read-out for many receptors and channels.

The target in experiment [4] is KiSS-1 receptor (Homo sapiens) (UniProt Q969F8). Put plainly: Human kisspeptin (KISS1R) small molecule agonists, calcium flux assay in KISS1R-HEK293 cells (AID 1920064; active = well fitted curve in the direction sought with a large enough effect in the repeat runs; an effect the other way counts as inactive or inconclusive). The gist of the method: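 Concentration-response testing used 15 concentrations in triplicate on human KISS1R-expressing HEK293 cells. Calcium-dependent fluorescence (Ex/Em 480/540) was followed kinetically for 3 min after compound transfer.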
KiSS-1 receptor (Homo sapiens), sequence (Q969F8 whole entry, looked up): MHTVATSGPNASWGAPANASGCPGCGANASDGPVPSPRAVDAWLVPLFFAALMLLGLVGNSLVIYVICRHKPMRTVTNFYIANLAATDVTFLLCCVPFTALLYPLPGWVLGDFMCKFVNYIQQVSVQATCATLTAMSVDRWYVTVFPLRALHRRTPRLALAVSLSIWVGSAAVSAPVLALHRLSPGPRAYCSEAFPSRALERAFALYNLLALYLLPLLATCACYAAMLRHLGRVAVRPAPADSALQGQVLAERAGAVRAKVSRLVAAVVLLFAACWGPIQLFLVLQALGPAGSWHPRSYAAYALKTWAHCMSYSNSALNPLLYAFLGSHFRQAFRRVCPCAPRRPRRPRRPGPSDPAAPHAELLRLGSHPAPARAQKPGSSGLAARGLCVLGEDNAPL

The nature of experiment [5]: G protein-coupled receptor (GPCR) small molecule agonists, calcium flux assay: HEK293 wild type cell line counter screen (AID 1920065). The gist of the method:
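Fluorescence intensity signals activation. After overnight (18 h) culture and a 1 h calcium dye load at 37 C, compounds are added by pin tool and the plate read at 480/540 nm for 3 min in 1 s steps.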

Experiment [6] is described as follows: p53 small molecule agonists, cell-based qHTS assay with human liver microsomes (AID 1963577).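 Also: p53 response element beta-lactamase reporter cells with liver microsomes plus NADPH.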 The gist of the method: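 Reporter activation was measured by LiveBLAzer fluorescence intensity in p53RE-bla cells, which had been exposed to compounds for 16 h at 37 C alongside 0.5 mg/mL human liver microsomes and 0.5 mg/mL NADPH (final concentrations).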
Experiment [7] is described as follows: p53 small molecule agonists, cell-based qHTS assay with rat liver microsomes (AID 1963578). The gist of the method: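 Compound in DMSO added to p53RE-bla cells 5 h post-plating; rat microsomes/NADPH 0.5 mg/mL final; 16 h, 37 C; LiveBLAzer 2 h RT.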
The nature of experiment [8]: p53 small molecule agonists, cell-based qHTS assay with human liver microsomes: qHTS cell viability counter screen (AID 1963579). Also: nearly all actives have a fitted effect of over 45% in size. The gist of the method: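 HLM-supplemented (0.5 mg/mL final) and NADPH-supplemented (0.5 mg/mL final) p53RE-bla cultures, 4,000 cells per well, were dosed with compounds in DMSO for 16 h at 37 C; luminescent ATP detection (CellTiter-Glo, 30 min, room temperature) quantified surviving cells.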

Experiment [9] can be described thus: p53 small molecule agonists, cell-based qHTS assay with rat liver microsomes: qHTS cell viability counter screen (AID 1963580). Also: nearly all actives have a fitted effect of over 45% in size. The gist of the method:
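Luminescent ATP readout (CellTiter-Glo, 30 min at room temperature) reports viability of p53RE-bla HCT-116 cells after 16 h at 37 C with test compounds under metabolic activation by rat liver microsomes and NADPH at 0.5 mg/mL final each.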

A short description of experiment [10]: p53 small molecule agonists, cell-based qHTS assay (AID 1963582; active = well fitted activation curve with a large enough effect in the signal ratio in the repeat runs, not every such curve was filed as active; the % refers to the signal ratio). The gist of the method: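 After plating, p53RE-bla cells sat 5 h in the incubator; compounds or DMSO vehicle were pinned in; a 16 h incubation at 37 C followed; FRET substrate was added and, 2 h later at RT, fluorescence was measured.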
The target in experiment [11] is 5-hydroxytryptamine receptor 2A (Homo sapiens) (UniProt P28223). In words: 5-hydroxytryptamine receptor 2A (HTR2A) small molecule antagonists, cell-based qHTS assay (AID 1963586). Also: nearly all actives have a fitted effect of over 45% in size. Also: potency is read from the fitted curve at half-maximal effect. The gist of the method: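 CHO cells stably expressing human HTR2A were plated for 18 h at 37 C, then loaded with calcium dye for 1 h. Compounds were preincubated 5 min at room temperature before DOI (4 nM solution) was added. Kinetic fluorescence was read for 3 min.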
5-hydroxytryptamine receptor 2A (Homo sapiens), sequence (P28223 whole entry, looked up): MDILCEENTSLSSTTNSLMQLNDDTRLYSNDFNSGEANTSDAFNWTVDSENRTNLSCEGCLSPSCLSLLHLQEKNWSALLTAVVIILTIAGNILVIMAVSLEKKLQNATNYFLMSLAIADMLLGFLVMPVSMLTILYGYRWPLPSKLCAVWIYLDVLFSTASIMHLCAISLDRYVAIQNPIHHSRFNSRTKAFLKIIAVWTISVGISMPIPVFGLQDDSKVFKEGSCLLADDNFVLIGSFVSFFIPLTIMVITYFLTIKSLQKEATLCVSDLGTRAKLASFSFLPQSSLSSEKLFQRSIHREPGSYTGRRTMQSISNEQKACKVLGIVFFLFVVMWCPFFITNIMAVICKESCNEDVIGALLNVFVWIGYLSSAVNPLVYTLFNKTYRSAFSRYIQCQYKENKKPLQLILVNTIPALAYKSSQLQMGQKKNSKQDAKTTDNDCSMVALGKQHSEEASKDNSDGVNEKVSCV

Experiment [12] has the same target. In words: 5-hydroxytryptamine receptor 2A (HTR2A) small molecule agonists, cell-based qHTS assay (AID 1963587). Also: nearly all actives have a fitted effect of over 30% in size. The gist of the method: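 HTR2A-CHO cells, plated 18 h at 37 C/5% CO2, dye-loaded 1 h at 37 C; compounds in DMSO added by pin tool (agonist mode). Intracellular calcium flux read as kinetic fluorescence on FDSS over 2 min at 1 s intervals.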
Experiment [13] deals with Muscarinic acetylcholine receptor M1 (Homo sapiens) (UniProt P11229). In words: Cholinergic receptor muscarinic 1 (CHRM1) small molecule antagonists, cell-based qHTS assay (AID 1963588). Also: nearly all actives have a fitted effect of over 40% in size. The gist of the method:
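Compounds were tested at 15 concentrations in three independent runs. Dye-loaded CHRM1-CHO cells were exposed 5 min at room temperature before stimulation by acetylcholine added at 50nM. Intracellular calcium was read kinetically on FDSS for 3 min.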

Experiment [14] has the same target. Put plainly: Cholinergic receptor muscarinic 1 (CHRM1) small molecule agonists, cell-based qHTS assay (AID 1963589). Also: nearly all actives have a fitted effect of over 35% in size. The gist of the method: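 Fluorescent calcium dye reports M1 activation in stably transfected CHO cells. Compounds, 15 concentrations, added after 1 h dye loading at 37 C; kinetic reading at 1 sec intervals.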
Experiment [15] can be described thus: cAMP Responsive Elements (CRE) small molecule antagonists, cell-based qHTS assay (AID 1963591; active = well fitted inhibition curve with a large enough effect in the signal ratio in the repeat runs, not every such curve was filed as active; the % refers to the signal ratio). The gist of the method:
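Stimulation used NKH477 at a final 0.25 uM for 3 h in compound-treated CRE-bla HEK293T cells, seeded 18 h beforehand. Reporter activity was measured with LiveBLAzer B/G FRET substrate after 2 h at room temperature.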

Experiment [16] has as its target Beta-2 adrenergic receptor (Homo sapiens) (UniProt P07550). In words: Adrenergic beta2 receptor (ADRB2) small molecule antagonists, cell-based qHTS assay (AID 1963592). Also: series mostly up to about 92 µM; nearly all actives have a fitted effect of over 50% in size. The gist of the method: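 Assay format: CHO-ADRB2 cells, 18-20hr seeding at 37C/5% CO2, then compound plus 1nM isoproterenol agonist mix for 0.5hr RT. Homogeneous time-resolved fluorescence cAMP detection after 1hr, expressed as 665/615 nm ratio.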

In experiment [17] the target is D(2) dopamine receptor (Homo sapiens) (UniProt P14416). Put plainly: Dopamine D2 receptor (DRD2) small molecule agonists, cell-based qHTS assay (AID 1963594). Also: nearly all actives have a fitted effect of over 35% in size. The gist of the method:
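HEK293 cells stably expressing DRD2 were cultured 24 h at 37 C, then given Ro20-1724 (0.1 mM final) and compounds for 10 min at room temperature. NKH477 (200nM) was then added for 30 min. cAMP was read by HTRF.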

The target is the same in experiment [18]. In words: Dopamine D2 receptor (DRD2) small molecule antagonists, cell-based qHTS assay (AID 1963595; active = well fitted inhibition curve with a large enough effect in the signal ratio in the repeat runs, with a control signal flat; the % refers to the signal ratio). The gist of the method:
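Antagonist mode in DRD2-HEK293 cells: after compound addition with 0.1 mM Ro20-1724, cells received quinpirole (12 nM) and NKH477 (200 nM) for 30 min at room temperature; HTRF cAMP read after 1 h detection.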

Experiment [19] can be described thus: cAMP Responsive Elements (CRE) small molecule agonists, cell-based qHTS assay (AID 1963590). The gist of the method: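 Compound exposure lasted 3 h at 37 C/5% CO2 in CRE-bla HEK 293T cells grown in assay medium with 10% dialyzed FBS and 25 mM HEPES. Reporter signal came from LiveBLAzer B/G FRET substrate, 2 h, room temperature.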
The target of experiment [20] is Beta-2 adrenergic receptor (Homo sapiens) (UniProt P07550). Put plainly: Adrenergic beta2 receptor (ADRB2) small molecule agonists, cell-based qHTS assay (AID 1963593).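 Also: CHO cells stably overexpressing human ADRB2.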 The gist of the method:
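CHO cells stably over-expressing ADRB2 were plated overnight at 37C, then dosed with compounds plus a stimulation mix containing 100uM IBMX and 25uM Ro-20-1724 for 0.5hr at room temperature. cAMP was measured by HTRF competition, 1hr.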

Each structure is given as a SMILES string. Values without a mark were called inactive. Inconclusive results are not listed. Activity calls are given as the source filed them. Unless noted, calls follow the shape of the full dose curve.

Muscarinic acetylcholine receptor M1 (Homo sapiens), sequence (P11229 whole entry, looked up): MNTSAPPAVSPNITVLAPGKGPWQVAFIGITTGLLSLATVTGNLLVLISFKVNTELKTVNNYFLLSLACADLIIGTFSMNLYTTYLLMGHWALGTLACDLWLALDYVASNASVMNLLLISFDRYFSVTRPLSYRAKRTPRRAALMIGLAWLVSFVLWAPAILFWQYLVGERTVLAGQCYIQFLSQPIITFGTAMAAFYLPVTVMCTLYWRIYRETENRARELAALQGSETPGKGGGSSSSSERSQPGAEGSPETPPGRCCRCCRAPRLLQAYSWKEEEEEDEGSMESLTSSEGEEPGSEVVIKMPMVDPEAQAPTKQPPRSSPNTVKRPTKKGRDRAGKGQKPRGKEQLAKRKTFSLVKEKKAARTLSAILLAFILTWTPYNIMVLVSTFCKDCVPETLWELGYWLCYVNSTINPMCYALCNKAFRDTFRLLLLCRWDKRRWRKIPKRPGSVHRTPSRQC
D(2) dopamine receptor (Homo sapiens), sequence (P14416 whole entry, looked up): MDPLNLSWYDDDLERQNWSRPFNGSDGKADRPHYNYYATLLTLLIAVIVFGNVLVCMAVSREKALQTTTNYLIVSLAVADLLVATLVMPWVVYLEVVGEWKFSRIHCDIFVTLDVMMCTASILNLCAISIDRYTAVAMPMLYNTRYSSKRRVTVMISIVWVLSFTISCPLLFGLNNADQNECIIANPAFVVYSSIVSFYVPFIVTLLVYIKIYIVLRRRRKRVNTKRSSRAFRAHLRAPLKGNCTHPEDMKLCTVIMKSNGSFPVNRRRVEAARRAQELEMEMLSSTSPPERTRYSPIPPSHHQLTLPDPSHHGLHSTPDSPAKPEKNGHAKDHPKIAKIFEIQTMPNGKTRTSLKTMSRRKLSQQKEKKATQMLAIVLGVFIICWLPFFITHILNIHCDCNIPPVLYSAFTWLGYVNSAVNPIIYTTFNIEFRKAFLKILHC
Beta-2 adrenergic receptor (Homo sapiens), sequence (P07550 whole entry, looked up): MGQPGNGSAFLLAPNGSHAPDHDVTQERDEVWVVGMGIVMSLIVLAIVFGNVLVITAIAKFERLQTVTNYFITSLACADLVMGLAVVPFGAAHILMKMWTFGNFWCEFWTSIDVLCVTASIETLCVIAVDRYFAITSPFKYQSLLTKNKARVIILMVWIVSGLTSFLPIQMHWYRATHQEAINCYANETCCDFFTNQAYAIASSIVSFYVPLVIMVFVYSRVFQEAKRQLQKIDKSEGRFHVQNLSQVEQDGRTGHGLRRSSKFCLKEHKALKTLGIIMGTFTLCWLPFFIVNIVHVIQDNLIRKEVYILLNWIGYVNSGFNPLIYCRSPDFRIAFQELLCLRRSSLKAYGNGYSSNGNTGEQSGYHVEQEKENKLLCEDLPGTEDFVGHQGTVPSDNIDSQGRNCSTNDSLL

As to `C#CCOC(=O)[C@@H](C)Oc1ccc(Oc2ncc(Cl)cc2F)cc1`, the Potency result in experiment [1], in experiment [2], in [3], in [6], in [7] and in experiment [8] was “inactive” in each case. For the same compound, the Potency result in [9], in experiment [10], in [11], in experiment [12], in experiment [13] and in experiment [14] was “inactive” in each case. In addition, the Potency result in experiment [15], in experiment [16], in experiment [17] and in experiment [18] was “inactive” throughout. Moreover, the result in experiment [4] and in experiment [5] was inactive.
As for `COC(=O)CCCCC(CCSS/C(CCO)=C(\C)N(C=O)Cc1cnc(C)nc1N)SC(C)=O` (stereo not drawn), the Potency entry in experiment [1], in experiment [2], in experiment [3], in experiment [6], in experiment [7] and in [8] was “inactive” each time. For the same compound, the Potency result in experiment [9], in experiment [10], in [12], in experiment [13], in experiment [19] and in experiment [15] was “inactive” in each case. In addition, the Potency entry in experiment [16], in experiment [20], in [17] and in experiment [18] was “inactive” throughout. For the same compound, the outcome in experiment [4] and in experiment [5] was inactive.
For `CNS(=O)(=O)CCc1ccc2[nH]cc(C3CCN(C)CC3)c2c1`, the Potency entry in experiment [1], in experiment [2], in experiment [3], in [6], in [7] and in [8] was “inactive” in each case. Besides, the Potency result in [9], in experiment [10], in experiment [12], in experiment [13], in experiment [14] and in experiment [19] was “inactive” in each case. The Potency result in experiment [15], in experiment [17] and in experiment [18] was “inactive” in each case. Also, the result in [4] and in experiment [5] was inactive.
As for `CCOC(=O)C(=O)CCc1ccccc1`, the Potency result in experiment [1], in [2], in experiment [3], in experiment [6], in experiment [7] and in experiment [8] was “inactive” in each case. The Potency result in experiment [9], in experiment [10], in experiment [11], in [12], in [13] and in experiment [14] was “inactive” each time. For the same compound, the Potency entry in experiment [15], in [16] and in [17] was “inactive” throughout. In addition, the outcome in experiment [4] and in experiment [5] was inactive.
With `CS(=O)(=O)c1ccc([C@@H](C[C@H]2CCC(=O)C2)C(=O)Nc2cnccn2)cc1Cl`, the Potency entry in experiment [1], in [2], in experiment [3], in [6], in experiment [7] and in experiment [8] was “inactive” each time. The Potency result in experiment [9], in experiment [10], in experiment [12], in experiment [13], in experiment [14] and in experiment [16] was “inactive” throughout. Besides, the Potency entry in experiment [20], in [17] and in experiment [18] was “inactive” in each case. For the same compound, the outcome in experiment [4] and in experiment [5] was inactive.
On to `O=c1[nH]cccc1O`, for which the Potency entry in experiment [1], in experiment [2], in experiment [3], in experiment [6], in experiment [7] and in experiment [8] was “inactive” each time. The Potency result in experiment [9], in experiment [10], in [11], in experiment [12], in experiment [13] and in experiment [14] was “inactive” in each case. Further, the Potency entry in experiment [15], in [16], in [17] and in experiment [18] was “inactive” each time. Moreover, the outcome in [4] and in [5] was inactive.
Consider `Cc1ccc(S)cc1`, for which the Potency entry in [1], in [3], in [6], in experiment [7], in experiment [8] and in experiment [9] was “inactive” each time. Besides, the Potency result in [10], in experiment [12], in [13], in [14], in experiment [16] and in experiment [20] was “inactive” throughout. The Potency result in experiment [17] and in experiment [18] was “inactive” each time. For the same compound, the Potency in experiment [2] was 24.3 µM (active); in experiment [11] it was 42.1 µM (active). In addition, the outcome in [4] and in [5] was inactive.
